Measured values reported in PubChem BioAssay AID1565 (Sanford-Burnham Center for Chemical Genomics, 2009).
Among all 290,000 compounds or so, about 3,200 (1.1%) were called active. No stated cut-off is given here; in the data, active means inhibition above about 60%; inactive means the rest. This excerpt belongs to a sample that is enriched for actives.

These compounds were tested against Phosphoethanolamine/phosphocholine phosphatase (Homo sapiens) (UniProt Q8TCT1) (assay: PubChem AID 1565). Settings: recombinant PHOSPHO1, absorbance phosphatase assay; at 13.3 µM; active compounds read high.
Sequence of Phosphoethanolamine/phosphocholine phosphatase (Homo sapiens) (Q8TCT1 whole entry, looked up): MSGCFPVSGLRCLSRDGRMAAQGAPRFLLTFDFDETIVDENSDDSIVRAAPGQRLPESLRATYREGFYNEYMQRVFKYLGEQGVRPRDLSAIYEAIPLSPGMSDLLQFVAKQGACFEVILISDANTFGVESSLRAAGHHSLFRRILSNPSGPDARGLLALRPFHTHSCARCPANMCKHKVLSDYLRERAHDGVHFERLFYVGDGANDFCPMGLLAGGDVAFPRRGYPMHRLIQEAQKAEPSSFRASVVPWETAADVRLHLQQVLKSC

inhibition, inactive:
COC(=O)[C@@H]1CC(O)CN1C(=O)C12CC3CC(CC(C3)C1)C2 (stereo partly drawn) 24.2%, COc1ccc2c(c1)C(NS(=O)(=O)OCC(Cl)(Cl)Cl)CCC2 (stereo not drawn) -7.3%, Cc1cc2nnc(SCC(=O)N3CCN(c4ccccc4)CC3)n2c(N)n1 40.7%, CCCCSc1nnc(-c2ccc(C)cc2)o1 1.3%, COc1ccc(CN2CCC(n3nccc3NC(=O)CCCc3ccccc3)CC2)cc1C 37.7%, Cc1cc(C)nc(NC(=O)C(C)N2C(=O)c3ccccc3C2=O)n1 (stereo not drawn) -12.8%, O=S(=O)(NCc1ccccc1)c1ccc(S(=O)(=O)N2CCCC2)cc1 3.4%, CCCCSc1nc2ccccc2[nH]1 11.7%, Cc1ccc(NC(=O)CCNS(=O)(=O)c2ccc3c(c2)oc(=O)n3C)cc1C -21.8%, CCCNC(=O)NC(=O)COC(=O)CC(NC(N)=O)c1ccc(Cl)cc1 (stereo not drawn) -17.2%, C=CCn1c(CNC(=O)c2ccco2)nnc1SCC(=O)c1ccc(OC)cc1 32.2%, CC(=O)OC(COc1ccc(F)cc1)Cn1cnc2ccccc21 (stereo not drawn) 43.9%, C/C=C(/C)C(=O)OC1Cc2c(ccc3ccc(=O)oc23)OC1(C)C (stereo not drawn) 8.5%, CC1Sc2ccc(S(=O)(=O)CCC(=O)NCc3ccccc3Cl)cc2NC1=O (stereo not drawn) -22.3%, O=C(NCCOc1cccnc1)c1ccc(OC2CCN(Cc3ccccn3)CC2)cc1 13.7%, CCc1ccc(NC(=O)CCNS(=O)(=O)c2cccs2)cc1 35.1%, O=C(COC(=O)c1ccc(F)cc1)NCCCc1ccccc1 24.1%, O=C(N/N=C/c1cccc(OCc2ccccc2)c1)c1ccc(Br)o1 41.4%, Cc1cc(-c2ccc(C)c(S(=O)(=O)Nc3ccc(S(N)(=O)=O)cc3)c2)on1 44.5%, Cc1ccc(Nc2nc(-c3sc(NC(=O)c4ccccc4)nc3C)cs2)cc1 37.9%, CC(C)CCNC(=O)c1ccc2c(Cl)c3c(nc2c1)CCC3 23.9%, Cc1cc(NC(=O)CSc2nc3cc(Cl)ccc3c(=O)n2Cc2ccco2)no1 12.3%, N#Cc1c(-c2ccccc2)cc(-c2ccccc2)nc1SCC(=O)O -12.1%

inhibition, active:
Cc1cccc(-n2c(N)c(C(=O)N3CCN(C)CC3)sc2=S)c1 83.6%, CSCCC(NC(=O)c1ccco1)C(=O)OCC(=O)Nc1ncc(Cl)c(C)c1Cl (stereo not drawn) 63.8%, CCn1c(Cc2cccs2)nnc1SCC(=O)c1ccc(C)cc1 67.3%, CC(C)CCOc1ccc(C(=O)C[N+]2(C)CCOCC2)cc1 90.6%, O=C(CSc1nnc(-c2cccnc2)n1Cc1ccco1)c1ccc(Cl)c(Cl)c1 71.1%
